Assay outcomes from PubChem.
Only some compounds are listed: those with a hit (about 15% of all), similar ones and a draw of the others.
VP16 counter: counter-screen for ROR gamma inhibitors: Gal4-VP16 reporter; Drosophila S2 Gal4-VP16 UAS-luciferase, luminescence, 20 h; Potency, µM (top dose mostly 53.6 µM), inactives show top-dose activity, negative = inhibition, usual class: inhibitors; 310,000 compounds, 3.5% hits; AID 2546;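 note: Gal4-VP16 expression switched on by copper sulfate through the metallothionein promoter; nearly all actives have a fitted effect of over 50% in size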
ELG1 DNA repair: inhibitors of ELG1-dependent DNA repair in HEK293T cells; Potency, µM (series often up to 46.1 µM), for the others: at the highest dose activity change, negative = inhibition, most hits filed as inhibitors; 330,000 compounds, 2.3% hits; AID 504467; HEK293T ELG1-luciferase reporter, luminescence, 16 h; DNA damage induced by 5-fluorouridine; note: nearly all actives have a fitted effect of over 55% in size
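Reporter activity after DNA damage by 5-fluorouridine is monitored. Compound-treated cells incubate 16 hr at 37 °C, then ONE-Glo is added for 30 min before luminescence reading.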
12-LOX inh: blocks human arachidonate 12S-lipoxygenase; P18054; purified 12hLO, xylenol orange hydroperoxide absorbance; Potency, µM (doses to about 108 µM), without a hit: at the top dose activity change, negative = inhibition, hits mostly inhibitors; 580,000 compounds, 1.1% hits; AID 1671190
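Hydroperoxide product was detected by ferrous iron/xylenol orange as the 573 to 405 nm absorbance ratio. Arachidonic acid at 40 uM (final) was turned over for 30 min at room temperature by 150 nM human 12hLO, pH 7.0 Hepes buffer, after 15 min compound preincubation.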
TDP1 cell noCPT: qHTS for Inhibitors of human tyrosyl-DNA phosphodiesterase 1 (TDP1): qHTS in cells in absence of CPT | DT40 Tdp1-/- hTDP1 cells, no CPT, ATP luminescence, 48 h | 420,000 compounds, 15% hits | Potency, µM (doses to about 46.2 µM), inactives show top-dose activity change, negative = growth inhibition, actives largely listed as inhibitors; note: nearly all actives have a fitted effect of over 55% in size
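A cellular qHTS used chicken DT40 cells lacking endogenous Tdp1 but carrying stably transfected human TDP1. Compounds were applied without camptothecin, and cell growth kinetics were judged by ATP-dependent luminescence after ≥48 hr.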
RORg inh: ROR gamma (mouse) transcription inhibition | P51450 | Drosophila S2 Gal4-RORgamma UAS-luciferase reporter, 20 h | Potency, µM (titrated, usually from 53.6 µM), without a hit: top-dose activity change, negative = inhibition, hits mostly inhibitors | 310,000 compounds, 5.4% hits | AID 2551; note: nearly all actives have a fitted effect of over 60% in size
Target sequence (P51450 whole entry, looked up, the tested form may be a part): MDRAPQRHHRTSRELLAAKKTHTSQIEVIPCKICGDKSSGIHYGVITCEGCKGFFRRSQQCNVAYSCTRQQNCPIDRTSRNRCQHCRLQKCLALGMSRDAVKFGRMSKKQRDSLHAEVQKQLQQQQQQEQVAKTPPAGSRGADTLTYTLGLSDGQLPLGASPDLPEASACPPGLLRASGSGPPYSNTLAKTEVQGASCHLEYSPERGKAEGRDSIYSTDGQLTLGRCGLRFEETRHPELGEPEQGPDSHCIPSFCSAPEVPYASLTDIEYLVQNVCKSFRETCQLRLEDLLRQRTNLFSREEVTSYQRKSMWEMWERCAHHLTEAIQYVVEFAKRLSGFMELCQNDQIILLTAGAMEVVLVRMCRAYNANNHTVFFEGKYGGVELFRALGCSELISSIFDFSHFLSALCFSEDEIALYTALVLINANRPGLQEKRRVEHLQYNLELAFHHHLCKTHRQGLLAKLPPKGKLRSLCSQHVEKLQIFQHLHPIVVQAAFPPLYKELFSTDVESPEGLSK
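Using a luciferase readout, inhibitors were identified by reduced reporter activity in Drosophila cells coexpressing a copper-inducible Gal4–ROR gamma fusion and UAS-driven Photinus luciferase, incubated 20 hr after 700 uM copper sulfate.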
DT40 TDP1 CPT: growth inhibition of DT40 Tdp1-/-;hTDP1 cells with camptothecin (screen for TDP1 inhibitors); 420,000 compounds, 12% hits; chicken DT40 Tdp1-/-;hTDP1 cells + 20 nM CPT, ATP luminescence, 48 h; Potency, µM (titrated, usually from 46.2 µM), without a hit: top-dose activity change, negative = growth inhibition, usual class: inhibitors; note: nearly all actives have a fitted effect of over 55% in size
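Cell growth measured by CellTiter-Glo luminescence after a minimum 48 h, 37 C compound exposure with 20 nM CPT in Tdp1-knockout DT40 cells stably expressing hTDP1, seeded 400/well; qHTS titration format.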
* hit, by the source's call; ? = inconclusive; / = not tested or not shown; [ ] = dose if it differs, or a comment. Calls come from the whole dose curve; as a rule, active = well fitted curve in the direction sought with a large enough effect; inconclusive = small, poorly fitted or top-dose-only effect, or another doubt; inactive = no such curve, though single readings can be large; an effect the other way counts as inactive or inconclusive. % is set by controls: 0 for no effect and ±100 for the full control effect; potency is the fitted concentration of half-maximal effect.

SMILES | VP16 counter | ELG1 DNA repair | 12-LOX inh | TDP1 cell noCPT | RORg inh | DT40 TDP1 CPT
Cc1c(C(=O)OCc2ccccc2)sc(=S)n1-c1ccc(Cl)cc1 | / | / | -51% | / | / | /
CCOc1ccccc1NC(=O)N1CCCC(c2nc3c(nnn3Cc3ccc(C)cc3)c(=O)[nH]2)C1 (configuration not stated) | -16% | ? | -19% | ? | 20% | 29µM*
COc1ccc(S(=O)(=O)N(C)C[C@H]2Oc3ccc(NC(=O)C4CCCCC4)cc3C(=O)N([C@H](C)CO)C[C@@H]2C)cc1 | / | -9% | 6% | -27% | / | -23%
COc1ccc(-c2cn3c(n2)sc2cc(C(=O)NCCc4ccc(OC)cc4OC)ccc23)cc1 | / | / | -19% | 9.2µM* | / | 7.3µM*
COC[C@@H]1CN(c2cnccn2)C[C@H]1C(=O)N1CCc2ccccc2C1 | / | / | 48% | / | / | /
Cc1ccc(NC(=S)N(CCN(C)C)C(C)c2ccco2)cc1C (configuration not stated) | ? | -18% | 32% | ? | 19% | 18µM*
Cc1nc(CC2CCN(C(=O)c3ccccc3)CC2)n[nH]1 | / | / | 31% | / | / | /
COc1cccc(-c2csc(N3CCN(Cc4ccccc4)CC3)n2)c1 | ? | 18% | -20% | -8% | 13µM* | -5%
CCCNC(=O)/C(C#N)=C1\N=C(NC(=O)c2ccco2)c2ccccc21 | ? | 0% | -11% | ? | -90% | 16µM*
CC(=O)Nc1ccc(NC(=O)CSc2nc(C)nc3sc(C)c(C)c23)cc1 | 0% | -7% | 0% | ? | 24% | 1%
COCCOC(=O)c1c(NC(=O)CN2CCOCC2)sc(C(N)=O)c1C | -2% | -7% | 4% | -12% | -33% | -15%
COc1cc(NC(=O)c2ccc(C(=O)Nc3cc(OC)c(Cl)cc3OC)cc2)c(OC)cc1Cl | / | / | -21% | 1% | / | -3%
CCNC(=S)N1CCN(c2ccc([N+](=O)[O-])cc2)CC1 | -3% | -1% | ? | -92% | ? | -81%
COc1ccc(C(=O)NC(C)c2nc3ccccc3[nH]2)cc1OC (configuration not stated) | -4% | -10% | -3% | 2% | -8% | -15%
COc1ccc(-c2csc(Nc3ccccc3)[n+]2Cc2ccccc2)cc1 | -14% | -11% | -16% | 15µM* | -23% | ?
O=C(/C=C/c1cccc([N+](=O)[O-])c1)c1ccco1 | ? | ? | -6% | 3.7µM* | -128% | 4.6µM*
CC(C)(C)S(=O)(=O)c1cnc2c(-c3ccc(F)cc3)cnn2c1N | -4% | 21% | 7% | ? | 4.5µM* | ?
COc1ccc(CN2CCC3CC2c2cc(-c4cccc(C)c4)ccc23)cc1 (configuration not stated) | / | / | 3% | 15µM* | / | 21µM*
O=C(CCN1C(=O)/C(=C\c2cccs2)SC1=S)NC1=NCCS1 | ? | 6% | -30% | -7% | ? | 1%
CC(=O)c1cnc2nc(SCc3cccc(C)c3)nn2c1C | 21% | 23% | 10% | 15µM* | ? | ?
O=C(NCC(c1ccco1)N1CCCCC1)c1cccs1 (configuration not stated) | / | ? | ? | -25% | / | -1%
C[S+](=O)([O-])N1CCCC2(C1)C(=NC1CCCCC1)NC(=O)N2c1cccnc1 (configuration not stated) | / | / | 55% | / | / | /
CC(C)(C)n1cnc2cc(NC(=O)c3cccs3)ccc21 | -12% | ? | 0% | 23µM* | 13% | ?
COc1ccc(-c2noc(C3CCCN(C(=O)Nc4ccccc4F)C3)n2)cc1 (configuration not stated) | 1% | ? | 2% | 23µM* | 34% | ?
CC(C)(C)c1cc(C(=O)N/N=C/c2ccc(F)cc2)n(-c2ccccc2)n1 | 14%[0.365 µM] | -2% | 23% | 23µM* | 54% | 18µM*
